Results taken from PubChem BioAssay AID1851 (National Center for Advancing Translational Sciences (NCATS), 2009).
About 2,600 (16%) of roughly 16,000 compounds were called active. About 20% were inconclusive and are not listed. The call rests on the fitted dose curve; in most records, active means well fitted curve in the direction sought with a large enough effect; inconclusive means small, poorly fitted or top-dose-only effect, or effect the other way; inactive means no such curve, though single readings can be large or run the other way. Only a sample is shown. Some structures have more than one record in an assay (separate samples or runs), and their calls can disagree.

Biological target: Cytochrome P450 2D6 (Homo sapiens) (UniProt P10635)
Experiment: Cytochrome panel assay with activity outcomes
Conditions: recombinant CYP, pro-luciferin dealkylation, luminescence, p450-cyp2d6; series mostly up to 57.1 µM; activity, negative = inhibition: at the top concentration
On the % scale 0 is the no-effect control and ±100 the full control effect.

Sequence of Cytochrome P450 2D6 (Homo sapiens) (P10635 whole entry, looked up): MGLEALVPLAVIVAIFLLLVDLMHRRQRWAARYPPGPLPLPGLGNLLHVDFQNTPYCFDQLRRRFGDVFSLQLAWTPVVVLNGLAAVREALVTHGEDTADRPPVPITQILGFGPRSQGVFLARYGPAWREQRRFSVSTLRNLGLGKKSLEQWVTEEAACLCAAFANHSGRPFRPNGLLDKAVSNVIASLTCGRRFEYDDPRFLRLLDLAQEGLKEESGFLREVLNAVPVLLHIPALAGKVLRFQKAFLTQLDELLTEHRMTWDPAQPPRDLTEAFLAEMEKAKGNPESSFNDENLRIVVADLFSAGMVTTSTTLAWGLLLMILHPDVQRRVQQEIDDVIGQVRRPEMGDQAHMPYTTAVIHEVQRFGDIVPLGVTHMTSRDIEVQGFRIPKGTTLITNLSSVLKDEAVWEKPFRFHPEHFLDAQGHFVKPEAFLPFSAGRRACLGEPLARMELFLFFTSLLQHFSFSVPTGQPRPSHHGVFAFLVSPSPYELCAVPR

Row | Compound | activity, negative = inhibition | AC50
1 | CNc1cc(CS(=O)c2ccccc2)nc(-c2ccccc2)n1 (stereo unspecified) | -6.79% (inactive) | –
2 | N#Cc1c2n(c3c(=S)nc[nH]c13)CCCCC2 | 9.17% (inactive) | –
3 | CNC(=O)c1nnn(Cc2ccccc2)c1NC(=O)C(F)(F)F | 14.6% (inactive) | –
4 | O[C@H](CN1CCN(c2cccc(Cl)c2)CC1)C(c1ccccc1)c1ccccc1 | – | 12.6 µM (active) and inactive
5 | C[C@@H]1O[C@@H](O)[C@@H](O)[C@H](O)[C@H]1O | -0.841% [at 11.4 µM] (inactive) | –
6 | COc1cccc(CSCC(=O)O)c1 | 14.7% [at 11.4 µM] (inactive) | –
7 | CN(C(=O)CC(NC(=O)c1ccccc1)(c1ccccc1)c1ccccc1)c1ccccc1 | -9.41% (inactive) | –
8 | O=C(N[C@@]1(C(=O)O)C[C@@H]1c1ccccc1)c1ccccc1 | 11.3% [at 11.4 µM] (inactive) | –
9 | c1csc(CNc2nc(-c3ccc4c(c3)OCO4)nc3ccccc23)c1 | – | 10 µM (active)
10 | Cc1nn(Cc2c(F)c(F)c(F)c(F)c2F)c(C)c1NC(=O)c1cccc(COc2ccc(Cl)cc2)c1 | -24.2% (inactive) | –
11 | COc1ccc(NC(=O)N2CCCC3(CCN(C(=O)c4cnccn4)CC3)C2)cc1 | 4.29% (inactive) | –
12 | C/C(CCN1CCc2nc(-c3ccccc3)c(-c3ccccc3)cc2C1)=N\O[C@@H](C)CN1CCCCc2nc(C)c(C)cc21 | -4.1% [at 11.4 µM] (inactive) | –
13 | O=C(Cn1nnc2ccccc21)N1CCCCC1 | 30.5% (inactive) | –
14 | NS(=O)(=O)c1ccc(NCc2nc3ccccc3[nH]2)cc1 | -10.2% [at 11.4 µM] (inactive) | –
15 | CN(C)c1ccc(-c2nccc(NCc3cccs3)n2)cc1 | – | 0.126 µM (active)
16 | Cc1ccccc1-n1ncc2c(SCC(=O)N3c4ccccc4CC3C)ncnc21 (stereo unspecified) | -4.18% (inactive) | –
17 | CCOC(=O)c1c(NC(=O)C2C3CCC(O3)C2C(=O)O)sc(C)c1-c1ccc(C)cc1 (stereo unspecified) | -1.43% (inactive) | –
18 | S=c1nc[nH]c2c1ncn2Cc1ccco1 | 1.42% [at 11.4 µM] (inactive) | –
19 | CN(C)CCCN1c2ccc(O)cc2Sc2ccc(Cl)cc21 | – | 0.126 µM (active)
20 | Cn1cccc1C(=O)N1CCC2(CC1)CN(c1cccc(-c3ccccc3)c1)C2 | -4.41% (inactive) | –
21 | C[C@@H]1C[C@H]2[C@H]3C[C@@H](F)C4=CC(=O)C=C[C@]4(C)[C@@]3(Cl)[C@@H](O)C[C@@]2(C)[C@@H]1C(=O)COC(=O)C(C)(C)C | -3.56% [at 25.6 µM] (inactive) | –
22 | O=C(CSc1ccc(C(F)(F)F)cc1[N+](=O)[O-])Nc1ccccc1 | -20.2% (inactive) | –
23 | Cn1nnnc1SCC(=O)Nc1ccccc1[N+](=O)[O-] | 18.7% (inactive) | –
24 | CCOC(=O)N1CCN(C(=O)c2cccn3c(=O)c4cc(Cl)ccc4nc23)CC1 | -19.7% (inactive) | –
25 | COc1ccc2oc(=O)c(C(=O)Oc3ccc(NC(C)=O)cc3)cc2c1 | -14.8% (inactive) | –
26 | CCCN(CCC)CCCNS(=O)(=O)c1cc(Br)cc2c1N(C(C)=O)CC2 | -20.5% (inactive) | –

Row | Compound | activity, negative = inhibition | AC50
27 | Cc1cc(C)c(NC(=O)NC(=O)c2ccc(F)cc2)c(C)n1 | 5.27% (inactive) | –
28 | CC(NC(=O)Cn1cnc([N+](=O)[O-])n1)c1ccccc1 (stereo unspecified) | 11% (inactive) | –
29 | O=[N+]([O-])c1cccc(-c2nc(-c3cccs3)c(-c3cccs3)[nH]2)c1 | – | 15.8 µM (active)
30 | CO[C@H]1COC(=O)[C@H](C)NC(=O)C/C=C\[C@@H](C)[C@@H](NS(=O)(=O)c2ccc(C)cc2)COC(=O)[C@H](OCc2ccccc2)/C=C\[C@@H]1C | -11.2% [at 11.4 µM] (inactive) | –
31 | COC(=O)C/C=C\[C@@H](C)[C@@H](/C=N\O[C@@H](C)c1cn([C@H]2COC[C@H]2O)nn1)NS(=O)(=O)c1ccc(C)cc1 | 5.15% [at 11.4 µM] (inactive) | –
32 | CCc1cc2c(nc1CC)CCN(CC/C(C)=N/O[C@@H](C)c1cc(-c3c(C)cc(C)cc3C)no1)C2 | -13.3% [at 11.4 µM] (inactive) | –
33 | CN1CCN(c2ncc3nc(-c4cc(F)cc(F)c4)c(=O)n(CCc4ccccc4)c3n2)CC1 | -8.55% (inactive) | –
34 | CC(C)Cc1nnc(NC(=O)c2ccc([N+](=O)[O-])cc2)s1 | -2.73% (inactive) | –
35 | CCN(CC)CCOC(=O)[C@@H](c1ccccc1)C1CCCCC1 | – | 0.631 µM (active)
36 | c1ccc(CNc2nc(-c3ccoc3)nc3ccccc23)cc1 | – | 10 µM (active)
37 | Cc1c(NCc2cc(Cl)ccc2O)c(=O)n(-c2ccccc2)n1C | – | 6.31 µM (active)
38 | CCOC(=O)c1c(C)[nH]c(C)c1C(=O)COC(=O)c1cccc(S(=O)(=O)N(CC)CC)c1 | – | 17.8 µM (active)
39 | Cc1ccc(C(C(=O)NC2CCCCC2)N(CC2CCCO2)C(=O)CNC(=O)c2cccs2)cc1 (stereo unspecified) | – | 10 µM (active)
40 | CC(=O)Nc1nc(NC(C)=O)c2[nH]c(CO)nc2n1 | -2.84% [at 11.4 µM] (inactive) | –
41 | CCOc1cc2[nH]c(=S)n(CCC(=O)N3CCc4ccccc4C3)c(=O)c2cc1OCC | 41.2% (inactive) | –
42 | CN1CCN([C@@H](c2ccccc2)c2ccc(Cl)cc2)CC1 | – | 2 µM (active)
43 | COc1ccc(CNc2ncnc3ccc(-c4ccccc4C#N)cc23)c(OC)c1 | -8.39% (inactive) | –
44 | CCOC(=O)COc1ccc(/C=C/[N+](=O)[O-])c(OCC(=O)OCC)c1 | -6.43% (inactive) | –
45 | COc1ccc(-n2c(=O)c(-c3ccccc3)nc3cnc(N4CCNCC4)nc32)cc1 | -3.98% (inactive) | –
46 | CCC(=O)NC(NC(=O)CC)C(Cl)Cl | 6.76% (inactive) | –
47 | C/C(=N\N1CCN(C2c3ccccc3-c3ccccc32)CC1)c1ccncc1 | – | 0.178 µM (active)
48 | C1=C(CN2CCOCC2)COc2c1cccc2OC[C@@H]1CNCCO1 | 3.78% (inactive) | –
49 | Cc1cc(C)n(-c2cc(N3CCN(C(=O)c4ccc(C(C)(C)C)cc4)CC3)ccc2[N+](=O)[O-])n1 | -7.5% (inactive) | –
50 | CCn1c(=O)c2[nH]c(-c3ccccc3)nc2n(CC)c1=O | 3.55% (inactive) | –
51 | N#CCCSC(=S)[C@H]1CCCC1=N | -9.64% [at 11.4 µM] (inactive) | –
